Screens from PubChem.
D3 ag – D3 dopamine receptor (human) agonism. P35462. D3R DiscoveRx beta-arrestin cells, luminescence, 90 min. max activation, %. hit rate 0.58% among 410,000. AID 652048; in the data active = max activation above about 30%; note: 0% is about no effect
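Agonist mode: compounds and dopamine controls were applied to plated cells for 90 min at 37 degrees C after an overnight attachment at 1500 cells/well. Luminescent read-out followed 30 - 60 minutes at room temperature with DiscoveRx detection reagent.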
D1 ag – human D1 receptor agonism; P21728; HEK293 T-REx D1 cells, calcium flux, agonist mode; activation, % at 2 µM; hit rate 1% among 360,000; AID 504660; in the data active = activation above about 30%; note: 0% is about no effect
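Tetracycline-induced HEK293 TREx D1 cells, force-coupled to calcium signalling, were dye-loaded with a no-wash calcium kit. Compound was pin-added after a 10 s baseline. Fluorescence was read kinetically at 1 cycle/s for 180 s, with calcium rises flagged as agonism.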
D1 potentiator – human D1 dopamine receptor positive modulation; HEK293 TREx D1 cells, calcium flux, dopamine EC20 potentiation; hit rate 0.036% among 360,000; potentiation, % at 10 µM; P21728; in the data active = potentiation above about 30%; note: 0% is about no effect
ERG Ets-DNA blk – inhibitors of human ERG Ets domain-DNA interaction. P11308. fluorescence polarization, His-ERG Ets domain / labelled DNA. Potency, µM (doses to about 76.9 µM), without a hit: top-dose FP activity, negative = inhibition, usual class: inhibitors. hit rate 0.028% among 370,000. AID 624246; active = well fitted inhibition curve with a large enough effect in the polarisation, with a control signal flat; inconclusive = small, poorly fitted or top-dose-only effect, or effect the other way, or a change in a side signal; inactive = no such curve, though single readings can be large or run the other way; the % refers to the polarisation;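 note: polarization taken with two DNA probes labelled with fluorescein and Texas red; potency is the fitted concentration of half-maximal effect; % of control where 0% means no effect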
Target sequence (P11308 whole entry, looked up, the tested form may be a part): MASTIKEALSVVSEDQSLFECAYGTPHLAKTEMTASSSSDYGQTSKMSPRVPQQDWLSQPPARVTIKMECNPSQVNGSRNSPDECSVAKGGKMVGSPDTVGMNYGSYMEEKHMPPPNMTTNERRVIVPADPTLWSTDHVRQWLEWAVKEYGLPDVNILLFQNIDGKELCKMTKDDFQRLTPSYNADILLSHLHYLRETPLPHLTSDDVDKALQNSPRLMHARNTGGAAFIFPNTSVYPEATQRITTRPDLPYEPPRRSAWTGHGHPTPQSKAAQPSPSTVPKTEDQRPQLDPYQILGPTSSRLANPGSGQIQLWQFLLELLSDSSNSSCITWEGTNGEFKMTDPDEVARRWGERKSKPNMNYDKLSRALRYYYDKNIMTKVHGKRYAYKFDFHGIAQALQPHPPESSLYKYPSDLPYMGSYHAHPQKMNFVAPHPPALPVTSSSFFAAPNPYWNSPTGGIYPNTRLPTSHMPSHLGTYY
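His-tagged ERG Ets domain (1 uM in the protein solution; 300mM KCl, 50mM Tris-HCl, 1mM EDTA, 1mM DTT, pH 7.5) received compound, then a probe mix of 5 nM fluorescein-DNA and 100nM Texas-615-DNA. Fluorescence polarization was read for both dyes.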
D3 antag – D3 dopamine receptor (human) antagonism; max response, negative = inhibition, %; P35462; D3R cells, DiscoveRx beta-arrestin luminescence, antagonist mode; stronger effect = lower value; hit rate 2.5% among 360,000; in the data active = max response below about -50%; inconclusive = no clear call, values can overlap the other calls; note: % is set by controls: 0 for no effect and ±100 for the full control effect
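Cells plated overnight at 1500 cells/well, then exposed to library compounds with dopamine controls for 90 minutes at 37 degrees C. DiscoveRx reagent added for 30–60 minutes at room temperature; luminescence read, quantitative HTS format.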
D1 antag – human D1 dopamine receptor antagonism; P21728; activity change, negative = inhibition, % at 10 µM; HEK293 TREx D1 cells, calcium flux, dopamine EC80; stronger effect = lower value; hit rate 3.2% among 360,000; in the data active = activity change below about -30%; note: % is set by controls: 0 for no effect and ±100 for the full control effect
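Using tetracycline-induced force-coupled D1 Hek293 cells and a calcium dye, signals were followed for 180 s after compound, then for 180 s after EC80 dopamine, to detect inhibitors.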
* hit, by the source's call; ? = inconclusive; · = no result shown. Sampled rows, rich in hits. Any-hit rate of the full collection: about 6.1%.

SMILES	D3 ag	D1 ag	D1 potentiator	ERG Ets-DNA blk	D3 antag	D1 antag
Cc1ccc(NC(=O)c2ccc3[nH]c(=O)c(=O)[nH]c3c2)nc1	2	2	-2	-6%	0	13
COc1cccc(OCc2cc(C(=O)N3CCN(c4ccccc4OC)CC3)no2)c1	-19	11	-8	2%	-63*	-3
CC(=O)c1ccc2c(c1)N(C)c1ccccc1S2	4	0	-6	7%	-19	-10
CC(C)(C)OC(=O)N[C@@H](/C=C/c1ccccc1)C(=O)OC(C)(C)C	-5	0	2	-2%	4	·
CCCC(=O)Nc1ccc(C(=O)/C=C/c2ccc(SC)cc2)cc1	-3	16	-13	0%	-16	-48*
CCOc1cc(NS(C)(=O)=O)c(OCC)cc1NC(=O)c1cccs1	20	4	-4	10%	18	-12
CC(C)CNc1ncnc2c1cnn2Cc1ccccc1Cl	7	0	-5	-10%	0	-7
Cc1ccc(OCC(=O)Nc2c(C)nn(-c3ccccc3)c2C)c(Br)c1	14	15	-4	6%	2	-37*
Cc1[nH]nc(SCC(=O)N2CCC(C)CC2)c1[N+](=O)[O-]	-2	7	-2	-9%	-51*	-4
O=C(O)c1ccccc1-c1nnc2c(Cl)cc(C(F)(F)F)cn12	0	1	-3	0%	-21	-38*
Cc1ccccc1Nc1c([N+](=O)[O-])ccc2c1=NC1(CCCCC1)N=2	7	2	0	-8%	-14	8
CCN1CCN(CCOc2ccccc2OCc2ccccc2)CC1	-9	4	-1	-25%	?	-32*
CC(=O)c1c(C)[nH]c(C(=O)NCCC2=CCCCC2)c1C	2	15	-6	3%	-57*	-19
N#CCC1c2ccccc2CCN1C(=O)Nc1ccc(C(F)(F)F)cc1 (stereo unspecified)	-34	3	-4	2%	-94*	-12
CN(CC(=O)Nc1ccc(F)cc1)c1ccc(S(=O)(=O)N2CCCCC2)cc1[N+](=O)[O-]	-1	4	-2	-13%	2	-27
COc1ccc(OC(C)C(=O)Nc2ccc([N+](=O)[O-])cc2)cc1 (stereo unspecified)	-7	23	-2	8%	4	-44*
CC1=C(C(=O)Nc2ccccc2C)C(c2ccccn2)n2ncnc2N1 (stereo unspecified)	2	2	-1	1%	·	-8
CCCCCO	4	0	0	4%	0	·
C=CCNC(=O)C1CC(=O)N(c2ccc(OCC(=O)Nc3ccc(C)cc3)cc2)C1 (stereo unspecified)	1	0	-11	-9%	0	-31*
O=C(NCCNC1CCC(c2ccccc2)CC1)c1cccs1 (stereo unspecified)	-11	13	-3	7%	-54*	4
O=[N+]([O-])c1ccc(/C=N/NC(=S)Nc2ccccc2)o1	-1	9	-4	0%	-15	-3
CCOC(=O)c1ccccc1NC(=O)N1CCC(CN2CCOCC2)CC1	-12	0	0	-1%	·	1
C[C@@H]1COC(=O)[C@H](Cc2ccc(F)cc2)C/C=C\C[C@@H](CC(=O)NCCO)C(=O)N1	37*	·	·	0%	10	·
COc1cccc(CNC(=O)c2cccnc2Sc2ccccc2)c1	-3	3	-1	-2%	-1	5
COc1ccc(C2CC(c3ccccc3O)=NN2c2ccccc2)cc1 (stereo unspecified)	10	·	·	-1%	9	·
c1coc(CNC2CCCCC2)c1	-1	1	-5	-3%	-26	-3
CNC(=S)N(Cc1ccc2c(c1)OCO2)C1CC(=O)N(c2ccc(F)cc2)C1=O (stereo unspecified)	6	8	9	7%	33	4
